The values that follow come from PubChem BioAssay.

The nature of this assay: JC-1 mitochondrial signal, unstimulated myeloma cells – cell-based, JC-1 fluorescence, RPMI8226, 24 h, 100 nL compound, profiling panel (AID 1169). Further: test concentration not given here. The settings on record: JC-1 mitochondrial potential fluorescence, higher = more signal.
For `COC(=O)C1(Cc2ccccc2)C=C2C(=C(C(C)C)C(=O)C2C)CN1` (stereo unspecified), the z-score was 0.838. The result for `Cc1c(NC(=O)/C(C#N)=C/C=C/c2ccccc2[N+](=O)[O-])c(=O)n(-c2ccccc2)n1C` reads -0.588. The result for `[N-]=[N+]=NCc1ccccc1C[C@@]1(C(=O)NCCN2CCOCC2)N=C(c2ccc(OCCCO)cc2)O[C@@H]1c1ccccc1N=[N+]=[N-]` reads -0.923; that for `C[n+]1ccc(CCCO)cc1`, -0.502. The result for `CN1C(=O)C2C=CC(C(O)c3c(F)cccc3Cl)N(Nc3ccccc3)C2C1=O` (stereo unspecified) reads -0.725; that for `C=C[C@@H](C)[C@H](OC(=O)Nc1ccc(SC)cc1)c1ccc(OCCO)cc1`, 0.917. Turning to `CC(C)C(O)C1C=CC2C(=O)N(C)C(=O)C2N1N(c1ccccc1)c1ccccc1` (stereo unspecified), the z-score is -0.286. `O=C1c2ccccc2[C@](Cc2ccccc2I)(C(=O)NCc2ccccc2)[C@H](c2ccc(CO)cc2)N1C1CCCCC1` came in with a z-score of 0.173. The result for `CC(=O)n1cc(C(O)C2C=CC3C(=O)N(Cc4ccccc4)C(=O)C3N2n2cnnc2)c2ccccc21` (stereo unspecified) reads 0.563; that for `COc1cc2c(cc1OC)CN(C(=O)[C@H]1[C@@H]3C(=O)O[C@@H](c4ccccc4)[C@@H](c4ccccc4)N3[C@@H](c3ccc(OCCO)cc3)[C@]13C(=O)Nc1ccc(C#CC4(O)CCCCCC4)cc13)CC2`, -0.338; that for `O=c1cccc(-c2ccc(C(F)(F)F)cc2)o1`, 0.942. The result for `COc1ccc(C(O)C2C=CC3C(=O)N(Cc4ccccc4)C(=O)C3N2n2cnnc2)c2ccccc12` (stereo unspecified) reads -0.992.

In the case of `CC(C)(C)OC(=O)CC[C@]1(C(=O)NCCN2CCOCC2)N=C(c2ccc(OCCCO)cc2)O[C@H]1c1ccccc1N=[N+]=[N-]`, the z-score is -0.683. With `C=CC[C@H](OC(=O)Nc1ccc(OC)cc1)c1ccc(O)c2ccccc12` the figure was -1.02.

`COC(=O)[C@@]1(Cc2ccc(OC)cc2)[C@H]2c3cc(C(=O)N4CCCC4)n(CCc4cc5ccccc5[nH]4)c3C[C@H]2CN1C(=O)c1ccccc1` showed a z-score of -0.922. In the case of `COc1ccc(CCNC(=O)[C@@]2(Sc3ccc(C)cc3)CC(=O)N(Cc3cc(C(F)(F)F)cc(C(F)(F)F)c3)[C@@H]2c2ccc(CO)cc2I)cc1`, the z-score was -0.165. With `COc1ccc(C(O)C2C=CC3C(=O)N(C)C(=O)C3N2N2CCCCC2)cc1` (stereo unspecified) the figure was -0.176; with `COc1ccc([Si](C)(C)[C@@H]2[C@@H](CC(=O)N3CCC[C@H]3CO)O[C@]3(C(=O)N(Cc4ccc(N5C(=O)c6cccc7cccc5c67)cc4)c4ccccc43)[C@H]2C)cc1`, -1.01; with `O=C1c2ccccc2[C@@]2(Cc3ccccc3N(C3CC3)C2=O)[C@H](c2ccc(CO)cc2)N1C1CCCCC1`, 0.818. The result for `CCOC(=O)C1=CC[C@@H](c2cc(Cl)ccc2Cl)N(S(=O)(=O)c2ccc(C)cc2)[C@H]1c1ccc(OC)cc1` reads 0.642. With `CC=CC(O)C1C=CC2C(=O)N(C)C(=O)C2N1N1CCCCC1` (stereo unspecified) the figure was -0.615. `C=C(C(=O)CC[C@H](OC(C)=O)c1cccc(OCCO)c1)C(C)C` yielded a z-score of -0.427. With `CC(C)C(=C=CC[C@H](O)c1ccc(OCCO)cc1)C[C@H](O)c1cc(Cl)cc(Cl)c1O` the figure was -0.124. With `COc1ccc(C#Cc2ccc3c(c2)[C@]2(C(=O)N3)[C@H](C(=O)N3CCc4cc(OC)c(OC)cc4C3)[C@H]3C(=O)O[C@H](c4ccccc4)[C@H](c4ccccc4)N3[C@@H]2c2ccc(O)cc2)cc1` the figure was -0.356; with `CN1C(=O)[C@@]2(CCS(=O)(=O)c3ccccc3)N=C(c3ccc(OCCCO)cc3)O[C@H]2c2ccccc21`, -0.776; with `CC[C@H]1C2=C3C(CC[C@H]4C(OCc5ccc(F)cc5C(F)(F)F)OC[C@](C)([C@@H]34)N(C(=O)OC(C)(C)C)C2)C2COC(=O)OCC21` (stereo partly specified), -0.0899. With `Cc1ccc(S[C@]2(C(=O)NCc3ccccc3)CC(=O)N(C(C)C)[C@@H]2c2ccc(CO)cc2I)cc1` the figure was -0.592. As for `Cc1ccc(C(C)CC(O)C2C=CC3C(=O)N(c4ccccc4)C(=O)C3N2Nc2ccc(C(C)C)cc2)o1` (stereo unspecified), the z-score was -0.778.

`COCCOC(=O)N1C(=O)[C@@]2(c3cc(C#Cc4ccc(OC)cc4)ccc31)[C@H](C(=O)NC[C@H](O)c1ccccc1)[C@H]1C(=O)O[C@H](c3ccccc3)[C@H](c3ccccc3)N1[C@@H]2c1ccc(O)cc1` registered a z-score of -0.723. The result for `COCCOC(=O)N1C(=O)[C@@]2(c3cc(C#CC4(O)CCCCCC4)ccc31)[C@H](C(N)=O)[C@H]1C(=O)O[C@H](c3ccccc3)[C@H](c3ccccc3)N1[C@@H]2c1ccc(O)cc1` reads -0.522; that for `CC1CC/C=C\[C@H]2OC34C=CCN(C(C)C)C(=O)[C@H]3N(CCCCCO)C(=O)[C@@H]4C2C(=O)O1` (stereo partly specified), -0.137.
